Consider one compound from PubChem BioAssay AID2284133 (EPA ToxCast).

Calls of active or inactive are those of the source. Rule for the calls: active = hit-call score of the fitted dose curve at least 0.9, where 1 is the maximum; inactive = score below 0.9.

human MARK1 CAMK Kinase, MARK1 (gene 4139), sequence (Q9P0L2 whole entry, looked up): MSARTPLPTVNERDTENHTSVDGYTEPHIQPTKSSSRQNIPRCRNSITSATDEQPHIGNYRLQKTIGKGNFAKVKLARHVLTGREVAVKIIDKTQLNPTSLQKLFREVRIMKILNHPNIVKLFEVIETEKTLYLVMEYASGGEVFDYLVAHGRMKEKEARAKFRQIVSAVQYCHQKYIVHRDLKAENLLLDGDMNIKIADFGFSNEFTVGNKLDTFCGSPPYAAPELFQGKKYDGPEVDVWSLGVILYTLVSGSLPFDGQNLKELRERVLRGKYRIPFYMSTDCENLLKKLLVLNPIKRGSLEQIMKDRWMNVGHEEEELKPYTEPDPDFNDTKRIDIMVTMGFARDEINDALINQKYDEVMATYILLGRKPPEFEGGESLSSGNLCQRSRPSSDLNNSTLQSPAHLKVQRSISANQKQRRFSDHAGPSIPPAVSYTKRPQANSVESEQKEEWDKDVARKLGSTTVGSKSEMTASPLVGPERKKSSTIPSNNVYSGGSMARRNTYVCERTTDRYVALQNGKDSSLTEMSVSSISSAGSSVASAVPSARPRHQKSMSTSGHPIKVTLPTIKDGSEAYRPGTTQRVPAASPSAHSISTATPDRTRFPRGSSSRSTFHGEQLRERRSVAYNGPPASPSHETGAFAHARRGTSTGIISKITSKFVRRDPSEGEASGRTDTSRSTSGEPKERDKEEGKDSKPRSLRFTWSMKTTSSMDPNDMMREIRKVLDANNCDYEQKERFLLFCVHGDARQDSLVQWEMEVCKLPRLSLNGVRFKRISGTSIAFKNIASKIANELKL

The assay addresses human MARK1 CAMK Kinase, MARK1 (gene 4139) (UniProt Q9P0L2). In words: ERF_FR_ENZ_hMARK1: Eurofins (ERF) Enzymatic Radiometric [Km ATP] KinaseProfiler LeadHunter Assay for human MARK1 CAMK Kinase. Here is the method:
ERF_FR_ENZ_hMARK1 is a biochemical, single-readout assay that uses extracted gene-proteins in a cell-free assay. Measurements were taken 0.5 hour after chemical dosing in a 96-well plate. See MARK1 Human CAMK Kinase Enzymatic LANCE Assay [Km ATP], Cerep.ERF_FR_ENZ_hMARK1 is an assay component calculated from the ERF_FR_ENZ_hMARK1 assay. It is designed to measure enzyme activity using a type of enzyme reporter as detected by fluorescence intensity with LANCE technology.Data from the assay component ERF_FR_ENZ_hMARK1 was analyzed at the assay endpoint, ERF_FR_ENZ_hMARK1, in the positive analysis fitting direction relative to DMSO as the negative control and baseline of activity. Using a type of enzyme reporter, loss-of-signal activity can be used to understand changes in enzymatic activity as they relate to gene MARK1. To generalize the intended target to other relatable targets, this assay endpoint is annotated to the kinase intended target family, where the subfamily is serine/threonine kinase.
[…] is incubated with 50 mM Na-b-glycerophosphate pH 7.5, 0.1 mM EGTA, 30 uM […], 10 mM MgAcetate and [gamma-33P]-ATP (specific activity and concentration as required). The reaction is initiated by the […] addition of the Mg/ATP mix. After incubation for 40 minutes at room temperature, the reaction is stopped by the addition of phosphoric acid to a concentration of 0.5%. […]
Turning to `O=C(/C=C/c1ccc(O)cc1)CC(=O)/C=C/c1ccc(O)cc1`, the outcome was inactive.
